# MCF10A rerep: A quantitative high throughput screen for small molecules that induce DNA re-replication in MCF 10a normal breast cells; MCF 10A DNA re-replication, Hoechst nuclear intensity, 48 h; Potency, µM (titrated, usually from 46.1 µM), inactives show at the top dose activity, positive = re-replication, usual class: activators; 350,000 compounds, 2.9% hits; note: % of control where 0% means no effect; nearly all actives have a fitted effect of over 50% in size
# SW480 rereplic: A quantitative high throughput screen for small molecules that induce DNA re-replication in SW480 colon adenocarcinoma cells. SW480 DNA re-replication, Hoechst DNA content imaging, 48 h. Potency, µM (series often up to 46.1 µM), inactives show at the highest dose re-replication activation, actives largely listed as activators. 340,000 compounds, 1.8% hits; note: % of control where 0% means no effect; nearly all actives have a fitted effect of over 55% in size
#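 SW480 cells exposed to compounds for 48 hr at 37 C, 5% CO2, then Hoechst-stained 40 min. Nuclear DNA content imaged by fluorescence scanning (405 nm excitation, 500-530 nm emission); re-replication scored as increased high-intensity nuclei.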
# HT1080NT lethal: qHTS for induction of synthetic lethality in tumor cells producing 2HG: qHTS for the HT-1080-NT fibrosarcoma cell line; HT-1080-NT fibrosarcoma viability, CellTiter-Glo ATP luminescence, 48 h; Potency, µM (top dose mostly 46.1 µM), for the others: top-dose activity, negative = less viability, hits mostly cytotoxic; 360,000 compounds, 1.6% hits; AID 686970, 2013;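 note: NT is the 2HG producing partner of a matched IDH1 knockdown line; 0% = DMSO-treated cells and -100% = media-only wells without cells; nearly all actives have a fitted effect of over 55% in size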
#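 Viability by CellTiter-Glo luminescence after 48 h compound exposure at 37C of HT-1080-NT cells (750/well, RPMI, 5% FBS). % activity scaled between DMSO wells and medium-only wells, then curve-fitted and categorized by curve class.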
# KB-3-1 tox: qHTS assay for MDR1-selective chemotherapeutics: Primary screen using the parental adenocarcinoma cell KB-3-1 | 400,000 compounds, 1.4% hits | AID 1347075, 2019 | KB-3-1 viability, CellTiter-Glo ATP luminescence, 72 h | Potency, µM (titrated, usually from 46.1 µM), actives largely listed as cytotoxic; note: % is set by controls: 0 for no effect and ±100 for the full control effect; nearly all actives have a fitted effect of over 60% in size
#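 Luminescent ATP read-out (CellTiter-Glo) measures survival of drug-naive KB-3-1 cells after 72 h compound exposure at 37 °C. Titration series was screened from lowest to highest concentration, with DMSO vehicle plates as background controls.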
# KB-V1 cytotox: qHTS assay for MDR1-selective chemotherapeutics: Primary screen using the drug-selected MDR subline cells KB-V1 | KB-V1 MDR cells viability, CellTiter-Glo, 72 h | 400,000 compounds, 3.4% hits | Potency, µM (titrated, usually from 46.1 µM), hits mostly cytotoxic | AID 1347076, 2019; note: % is set by controls: 0 for no effect and ±100 for the full control effect; nearly all actives have a fitted effect of over 60% in size
#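 KB-V1 cells (P-gp-expressing MDR subline of KB-3-1) in phenol-red-free DMEM with 10% FBS were exposed to library compounds over a concentration series for 72 h at 37 degrees C. Viability read by CellTiter-Glo luminescence; concentration-effect curves fitted after normalization.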
# HT1080 IDH1KD tx: qHTS for induction of synthetic lethality in tumor cells producing 2HG: qHTS for the HT-1080-IDH1KD cell line; HT-1080 IDH1 knockdown viability, ATP luminescence, 48 h; Potency, µM (doses to about 46.1 µM), for inactives: at the top dose activity, negative = toxicity, most hits filed as cytotoxic; 360,000 compounds, 2% hits; AID 686971, 2013;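 note: 0% = DMSO wells and -100% = cell-free medium wells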
#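 Assay cells: HT-1080 with IDH1 knockdown, 750 per well, RPMI/5% FBS. Exposure: 48 h at 37 °C following 2 h pre-incubation. Read: CellTiter-Glo luminescence; fitted concentration-response, curve class assigned.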
# An asterisk follows results filed as active; i = inactive; ? = inconclusive; . = no result shown; [ ] = remark or other dose. Shown are actives, neighbours in structure and some others; about 7.9% of the full set was active somewhere. Calls come from the whole dose curve; as a rule, active = well fitted curve in the direction sought with a large enough effect; inconclusive = small, poorly fitted or top-dose-only effect, or another doubt; inactive = no such curve, though single readings can be large; an effect the other way counts as inactive or inconclusive. Potency is the fitted concentration of half-maximal effect.
SMILES,MCF10A rerep,SW480 rereplic,HT1080NT lethal,KB-3-1 tox,KB-V1 cytotox,HT1080 IDH1KD tx
COc1cccc(CNc2ncnc3cc(Cl)ccc23)c1,?,?,-8%,i,?,?
CC1(C(=O)NCc2cccc3ccccc23)CCN1C(=O)Cc1ccc(-c2ccccc2)cc1 (centres undefined),.,.,18µM*,i,i,?
CC(Sc1ccccn1)C(=O)Nc1ccc2c(c1)OCCO2 (centres undefined),-4%,-2%,-1%,i,?,8%
Cc1ccccc1Cc1c(C)nc2c(C(=O)N3CCN(Cc4ccc5c(c4)OCO5)CC3)cnn2c1C,24%,12%,-4%,i,8.2µM*,?
CCCCCCCCCC(=O)N[C@@H]1c2cc(OC)c(OC)cc2C[C@H]1O,53%,-14%,-4%,i,i,-5%
Oc1[nH]c2ccccc2c1N=Nc1ccccn1,-3%,-5%,12%,i,i,5%
COCCNc1oc(/C=C/c2ccccc2OC)nc1S(=O)(=O)c1ccccc1,21µM*,?,-10%,i,i,-9%
O=C(c1cccs1)N(CC1CCCO1)c1nc(-c2ccccc2)cs1 (centres undefined),18%,8%,-8%,i,i,-8%
Cc1ccccc1NC(=O)c1cn(-c2ccccc2)nc1-c1ccccc1,?,3%,15%,i,i,7%
COc1cc(C2=NOC(C(=O)NCc3ccc(F)cc3)C2)cc(OC)c1OC (centres undefined),3.3µM*,0.73µM*,1.1µM*,1.5µM*,1.5µM*,0.71µM*
COc1cc(OC)c(/C=C/c2cc(/C=C/c3c(OC)cc(OC)cc3OC)[n+](C)c3ccccc23)c(OC)c1,.,.,.,23µM*,i,.
Nc1nonc1C(=O)NCCNS(=O)(=O)c1ccc(Br)cc1,18µM*,5%,-7%,i,i,-9%
Cc1ccc(S(=O)(=O)NCC(=O)OCCOc2ccccc2F)cc1,-8%,0%,7%,i,i,-6%
O=C(NCc1ccco1)c1ccccc1NS(=O)(=O)c1ccc(Cl)s1,21%,-9%[9.22 µM],?,i,i,?
O=C(CCCN1C(=O)/C(=C\c2ccccc2)SC1=S)Nc1ccc(C(=O)O)cc1,9%,-3%,-7%,i,?,-4%
N#Cc1ccc(NC(=O)Cn2cnc([N+](=O)[O-])c2)cc1,-4%,5%,2%,i,?,11%
CCCCCCn1c(SCC(C)C)nc2c1c(=O)[nH]c(=O)n2C,0%,0%,-3%,?,10µM*,-3%
CCn1cc2nc(SCC(=O)Nc3ccc(OC)c(OC)c3)n(Cc3ccc(Cl)cc3)c(=O)c2n1,.,.,.,i,i,.

# Screening results from PubChem.
